Screens: PubChem, several laboratories
In the library only some 5.2% were active in any assay of this set; here they are far more common.
CR mimetic SO: lowers age-related superoxide in aged yeast cells; S. cerevisiae aged cells, superoxide DHE fluorescence; hits give low values; superoxide response (% of plate mean), % at 10 µM; 0.18% of 330,000 active; AID 2690;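 active = superoxide response under a set limit, about three screen SD below normal, cut at about 65% in these data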;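 note: yeast aged for seven days with compound at 30 °C before DHE staining; 100% = average MFI of all compound-treated wells on the plate with controls excluded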
A3A deaminase: blocks human APOBEC3A ssDNA deamination; P31941; recombinant A3A, FAM/TAMRA ssDNA deamination fluorescence; inhibition, % at 20 µM; 0.41% of 330,000 active; AID 493011;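 active = at least 40% inhibition at 20 µM here, with at most 30% in a related deaminase screen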;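 note: plate controls were A3A with DMSO for no effect and wells lacking A3A enzyme for full effect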
PfM18AAP inh: blocks P. falciparum M18 aspartyl aminopeptidase. recombinant PfM18AAP, H-Glu-NHMec fluorogenic cleavage. inhibition, % at 7.35 µM. 1.2% of 290,000 active;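 active = inhibition above the campaign mean inhibition over all tested compounds plus 3 SD, cut at about 28% in these data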;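 note: 0% = plate median of test compound wells and 100% = 2 mM ZnCl2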
ALR inh: blocks human ALR sulfhydryl oxidase activity | inhibition, % (no concentration beside the values) | 3.8% of 290,000 active | AID 485317 | purified ALR, DTT oxidation, H2O2 HRP-luminol luminescence | P55789;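 active = mean replicate inhibition above about 79%, with every replicate also reaching it, limit read from the data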
Target sequence (P55789 whole entry, looked up): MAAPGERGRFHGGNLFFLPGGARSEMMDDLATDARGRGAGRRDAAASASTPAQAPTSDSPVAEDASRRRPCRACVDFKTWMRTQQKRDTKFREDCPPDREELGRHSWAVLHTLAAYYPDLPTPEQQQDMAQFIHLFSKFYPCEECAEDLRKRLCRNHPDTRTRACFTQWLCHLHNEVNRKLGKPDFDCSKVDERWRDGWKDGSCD
APOBEC3G inh: APOBEC3G (human) deaminase inhibition | 0.28% of 330,000 active | recombinant A3G, ssDNA deamination FAM/TAMRA fluorescence | inhibition, % at 20 µM | Q9HC16;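 active = inhibition of at least 40% at 20 µM, with no more than 30% in the related APOBEC3A deaminase screen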;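 note: plate controls were DMSO wells with A3G for no effect and wells lacking A3G enzyme for full effect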
Target sequence (Q9HC16 whole entry, looked up): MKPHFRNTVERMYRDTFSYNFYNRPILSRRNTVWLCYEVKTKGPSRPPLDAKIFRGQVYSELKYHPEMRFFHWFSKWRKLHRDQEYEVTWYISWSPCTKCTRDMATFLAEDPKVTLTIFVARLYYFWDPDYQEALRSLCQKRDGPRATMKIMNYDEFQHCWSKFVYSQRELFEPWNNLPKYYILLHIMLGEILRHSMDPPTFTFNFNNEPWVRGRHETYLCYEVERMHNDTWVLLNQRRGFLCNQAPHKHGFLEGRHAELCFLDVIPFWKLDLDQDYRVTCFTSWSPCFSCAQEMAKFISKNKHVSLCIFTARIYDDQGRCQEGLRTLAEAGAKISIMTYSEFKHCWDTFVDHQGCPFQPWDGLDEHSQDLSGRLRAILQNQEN
NRP1-CendR mod: modulators of CendR peptide binding to human neuropilin-1; O14786; FAM-RPARPAR peptide binding to NRP-1, fluorescence polarization; inhibition, % at 25 µM; 0.85% of 360,000 active; AID 602438;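 active = inhibition or corrected inhibition above about 18%, plus a signal ratio from 0.5 to 1.5, limit read from the data, passing the limit was not always enough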
* marks the source's active call; other numbers are inactive results; . = no result shown.

SMILES | CR mimetic SO | A3A deaminase | PfM18AAP inh | ALR inh | APOBEC3G inh | NRP1-CendR mod
O=C(NNC(=O)c1ccco1)c1ccco1 | . | . | . | . | . | -11.8
Cc1cc(C)n2c(SCCO)nnc2n1 | 95.6 | -2.2 | -20.4 | -7.1 | -3.5 | -4.3
C#CCOCCOCCOCCNc1nc(N2CCN(C(=O)Cn3cc(CCO)nn3)CC2)nc(N2CCN(C(=O)[C@H](C)n3cc(CCCN=C(N)N)nn3)CC2)n1 | . | . | . | . | . | 22.6*
Nc1c(C(=O)NCC2CCCO2)sc(=S)n1-c1ccccc1 (stereo not drawn) | 97.1 | -1.0 | -12.7 | 85.1* | -0.9 | 3.9
O=C(O)c1cc2ncc(CCO)cn2n1 | 94.7 | 2.5 | 4.4 | -2.8 | -3.4 | 23.7*
Nc1c(S(=O)(=O)O)cc(NC(=O)c2ccccc2)c2c1C(=O)c1ccccc1C2=O | 129.3 | 8.4 | 5.3 | -10.6 | -0.9 | 26.7*
CCc1ccccc1NC(=O)CN(C)C(=O)CN1C(=O)NC2(CCCCCC2)C1=O | 109.3 | 0.2 | 4.6 | -3.0 | -2.9 | 5.0
COc1ccccc1CNC(=O)[C@H](C)NC(=O)C1CCN(C(=O)[C@@H](N)Cc2ccccc2)CC1 | 109.2 | -2.9 | -2.5 | -2.1 | -10.6 | -8.7
COc1ccccc1N(C(=O)CNC(=O)c1ccco1)C(C(=O)NC1CCCC1)c1ccco1 (stereo not drawn) | 93.9 | -4.5 | -2.1 | . | -6.5 | 17.9*
COc1cccc(OC)c1C(=O)NC(=S)NNC(=O)[C@H]1C[C@@H]1c1ccccc1 | 80.7 | -5.4 | 11.8 | 33.0 | -10.9 | -8.6
CC(=O)Nc1ccc(S(=O)(=O)N2CCN=C2SCc2ccc([N+](=O)[O-])cc2)cc1 | 98.5 | 1.0 | 1.6 | 98.9* | -3.5 | 0.0
CCOC(=O)/C(=N\Nc1ccccc1Cl)N1CC(C)OC(C)C1 (stereo not drawn) | 102.1 | -6.3 | 1.5 | . | -4.7 | -11.9
CC(=O)Nc1ccc(CNC(=O)C[N+]2(C)CCOCC2)cc1 | 94.3 | -5.9 | 0.5 | -1.8 | -18.5 | 1.3
Cc1cc(-c2ccccc2)nc2[nH]n(-c3ccccc3)c(=O)c12 | 89.8 | 1.6 | -4.0 | 99.0* | -4.3 | -8.3
COc1cccc(/C(C)=N/Nc2ccc(S(=O)(=O)N3CCCCC3)cn2)c1 | 94.2 | 1.0 | . | -2.5 | -0.8 | -4.1
O=C(CNC(=O)c1cccc(OC(F)F)c1)Nc1ccc(Cl)cc1 | 104.9 | 0.9 | -0.3 | . | -0.5 | 10.0
Cc1ccc(NC2CCCN(C(=O)c3ccccn3)C2)cc1C (stereo not drawn) | 95.4 | -5.3 | 9.4 | 98.9* | -6.1 | 10.1
CCN(CC)CCNC(=O)c1[nH]c2ccc(OCc3ccccc3)cc2c1C | 109.6 | -2.0 | -1.8 | -7.1 | -4.9 | -1.1
CCc1cc(C(=O)Nc2ncccc2O)sc1C | 97.1 | -6.9 | 12.0 | 13.6 | -6.6 | 6.4
CCOc1ccc(CNC(=O)CCc2cn(C)c3ccccc23)cc1 | 111.4 | 0.3 | 0.0 | -4.4 | -5.0 | 7.5
CCn1c(C)cc(/C=C2/SC(=O)N(CC(=O)N3CCCC3)C2=O)c1C | 117.4 | -4.6 | -1.0 | . | -8.3 | -1.8
COc1ccc(N2C(=O)C3[C@@H](C2=O)C2(Cl)C(Cl)=C(Cl)C3(Cl)C2(OC)OC)cc1 (stereo partly drawn) | 127.3 | -3.6 | -0.3 | . | -9.2 | 26.8*
CCOC(=O)[C@@H]1[C@H]2COc3cc(OC)ccc3[C@H]2N2C(=O)N(c3cccc(F)c3)C(=O)[C@@]12C | 98.3 | -0.7 | . | -1.0 | -3.6 | 25.3*
CCOC(=O)C1CCCN(Cc2cccc(Oc3ccccc3)c2)C1 (stereo not drawn) | 102.5 | -0.8 | -3.1 | -4.4 | -6.0 | 0.0
COc1cc(/C=N/NC(=S)NC2CC3CCC2C3)ccc1O (stereo not drawn) | 104.0 | -4.6 | 10.8 | 98.7* | -6.5 | 0.8
SMILES | CR mimetic SO | A3A deaminase | PfM18AAP inh | ALR inh | APOBEC3G inh | NRP1-CendR mod
CC1CCC(NC(=O)c2cc(S(=O)(=O)N3CCCCC3)c[nH]2)CC1 (stereo not drawn) | 107.5 | -2.6 | 1.1 | 7.1 | -4.2 | 0.4
O=C(Nc1ccccc1)Nc1sccc1-c1nc2ccccc2s1 | 105.8 | 0.6 | -1.8 | 1.1 | 1.8 | -30.6
O=C(OCCCN1CCOCC1)c1ccc(O)c(O)c1 | 92.9 | -2.9 | 43.6* | 98.7* | -4.3 | 4.2
Cc1ccc(N(CC(=O)NCc2ccc3c(c2)OCO3)S(=O)(=O)c2c(C)noc2C)cc1 | 123.6 | -3.6 | 10.7 | 97.3* | -4.2 | -1.5
COc1ccc(/C=C(/NC(=O)c2ccccc2)C(=O)N2CCCCC2)cc1OC | 104.2 | 4.7 | 3.8 | -1.8 | 5.3 | 27.6*
Cc1ccc(C)c(-n2cc(-c3ccc(Cl)cc3)nc2SCC(=O)NC2CCS(=O)(=O)C2)c1 (stereo not drawn) | 107.8 | -2.1 | -3.0 | -7.6 | -4.5 | -8.4
C=CCn1c(-c2cccn(Cc3ccccc3)c2=O)n[nH]c1=S | 91.7 | -1.8 | 7.6 | 35.5 | 27.9 | 7.7
Cc1cc(C(=O)CSc2nncs2)c(C)n1Cc1ccco1 | 104.6 | 0.4 | 0.7 | 3.4 | -6.3 | -2.6
COCCNC(=O)C1(C)CCCN(Cc2ccc(-c3ccccn3)cc2)C1 (stereo not drawn) | . | . | . | . | . | 2.8
CSc1nnc2c(n1)c(C)nn2-c1cccc(C)c1 | 99.0 | 6.9 | 2.1 | 95.0* | 0.4 | -16.1
O=C(Nc1ccc(Cl)c(C(F)(F)F)c1)[C@@H]1CC=C[C@@H]2CCN(C3CCCCC3)C(=O)[C@@H]21 | 97.7 | 3.0 | . | 0.0 | -1.8 | 12.6
Cn1cc(-c2cc(C(=O)O)on2)cn1 | 101.5 | -7.7 | -3.1 | 3.9 | -3.9 | 25.2*
Nc1cc2ccncc2c2ccccc12 | 106.4 | 1.2 | 2.3 | 98.0* | -0.5 | -1.0
COc1ccc(C(C2C(=O)CC(C)(C)CC2=O)C2C(=O)CC(C)(C)CC2=O)cc1 | 93.8 | 1.2 | 2.0 | 96.8* | 0.9 | 5.6
CC1=C(SCc2ccccc2)C(=O)c2ccccc2C1=O | . | . | . | . | . | 9.1
COc1ccc(N(C(=O)c2cccnc2)S(=O)(=O)c2ccccc2)cc1 | 90.5 | -0.8 | -2.3 | -5.5 | -3.6 | 23.6*
Cc1ccc(NC(=O)c2ccc3c(c2)OCCO3)cc1S(=O)(=O)Nc1cccc(Cl)c1 | 89.5 | 0.0 | -13.7 | 1.3 | -4.0 | 37.3*
CC(=O)Nc1c(O)nc(SCC(=O)N2CCCCC2)[nH]c1=O | 90.1 | -0.8 | . | . | -1.6 | 1.5
CCOC(=O)C(CSCC(=O)c1ccc(Br)cc1)NC(=O)OC(C)(C)C (stereo not drawn) | 93.6 | -2.2 | 0.8 | 98.5* | -5.8 | .
CCn1c(=S)sc2c(=O)n(CC(=O)NCCCc3ccccc3)c(C)nc21 | 84.4 | -0.1 | -4.0 | -2.5 | -2.5 | 26.1*
CCOC(=O)C1=CCN(S(=O)(=O)c2ccccc2F)C1c1cccc(Br)c1 (stereo not drawn) | . | . | . | . | . | 5.6
O=C(N/C(=C\c1ccco1)C(=O)N1CCCCC1)c1ccc([N+](=O)[O-])cc1 | 109.9 | 1.2 | . | -15.6 | -5.2 | 0.4
O=C(CCSc1nnc2ccccn12)Nc1ccc2c(c1)OCO2 | 98.6 | -2.4 | 5.3 | -5.3 | -2.6 | 22.6*
COc1ccc2ccccc2c1/C=N/N1C(=O)CSC1=S | 83.7 | -2.6 | 29.5* | . | -14.8 | -27.6
COc1cc(OC)cc(C(=O)Nc2ncc3c(n2)CC(C)CC3=O)c1 (stereo not drawn) | 107.9 | -0.7 | 13.1 | 4.8 | -4.5 | 34.8*
